The entries come from a sample that favours hits as a whole.
DUX4 txn inh: inhibitors of DUX4-driven ZSCAN4 reporter expression, primary screen, 293T cells, Gaussia and Italica luciferase | activity change, negative = inhibition, % (test concentration not listed) | 37,000 tested, 0.8% active | 293T-iDUX4 ZSCAN4-Gaussia luciferase reporter, 24 h; active compounds read low;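 active means mean inhibition of at least 10% in the main channel, exceeding the control channel by a set limit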;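 further: 0% = median of neutral control wells and -100% = median of positive control wells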
* hit, by the source's call; ! = not active in a repeat.

How did COc1ccc(S(=O)(=O)N(C)C[C@@H]2OCCCC[C@@H](C)Oc3ccc(NC(=O)Nc4cccc5ccccc45)cc3C(=O)N([C@@H](C)CO)C[C@H]2C)cc1 do in these assays?
DUX4 txn inh: -1

Results for CO[C@@H](CN(C)CC1CCOCC1)[C@H](C)CN(C(=O)Nc1ccc(F)cc1)[C@@H](C)CO ?
DUX4 txn inh: -9

Results for COc1ccc(C#Cc2ccc3c(c2)[C@H]2[C@H](CCN2C(=O)c2ccccc2F)[C@H](CO)N3)cc1 ?
DUX4 txn inh: -32*

How did CCCNC(=O)N1CC2(C1)CN(Cc1ccc(F)cc1)[C@@H](CO)c1[nH]c3cc(OC)ccc3c12 do in these assays?
DUX4 txn inh: -2

What do the screens show for `Cc1noc(C)c1NC(=O)Nc1ccc2c(c1)C(=O)N(C)[C@@H]1CC[C@H](CC(=O)NCc3ccc(Cl)cc3)O[C@H]1CO2`?
DUX4 txn inh: -3

What do the screens show for `COc1ccccc1C#Cc1ccc2c(c1)[C@H]1[C@H](CCN1C(=O)CN1CCOCC1)[C@@H](CO)N2`?
DUX4 txn inh: 2

Results for COc1ccc2c3c([nH]c2c1)[C@H](CO)NCC31CN(C(=O)Nc2c(C)noc2C)C1 ?
DUX4 txn inh: 17

How did C/C=C/c1ccc(C2[C@@H]3CN(Cc4cccc(OC)c4)C[C@H]2N3)cc1 (some centres undefined) do in these assays?
DUX4 txn inh: -5

What do the screens show for `O=C(CN1CCOCC1)N1C[C@@H]2N[C@H](C1)C2c1ccc(-c2ccccc2)cc1` (some centres undefined)?
DUX4 txn inh: 11

What do the screens show for `C[C@H]1CN([C@@H](C)CO)C(=O)c2c(c3ccccc3n2C)-c2ccccc2CO[C@H]1CN(C)Cc1cccc(C(=O)O)c1`?
DUX4 txn inh: -2

What do the screens show for `Cc1ccccc1S(=O)(=O)N1[C@H](C#N)[C@H](c2ccc(-c3ccccc3)cc2)[C@H]1CO`?
DUX4 txn inh: 0

Results for Fc1ccc(-c2ccc(C3[C@@H]4CN(Cc5cccc(F)c5)C[C@H]3N4)cc2)cc1 (some centres undefined) ?
DUX4 txn inh: -36*!

What do the screens show for `COc1ccc2c3c(n(C)c2c1)[C@H](CO)N(Cc1ccccc1OC)CC31CN(C(=O)C2CC2)C1`?
DUX4 txn inh: 11

What do the screens show for `Cc1cccc(-c2ccc([C@@H]3[C@@H](CO)N4CCCCN(CCC(F)(F)F)C[C@H]34)cc2)c1`?
DUX4 txn inh: 14

How did C/C=C/c1ccc([C@@H]2[C@@H](CO)N3C(=O)CN(Cc4ccccc4)C[C@@H]23)cc1 do in these assays?
DUX4 txn inh: 20

What do the screens show for `COc1cccc(C#Cc2ccc3c(c2)[C@H]2[C@H](CCN2C(=O)c2ccccc2F)[C@H](CO)N3)c1`?
DUX4 txn inh: -28*

How did COc1ccc2c3c([nH]c2c1)[C@@H](CO)N(C(=O)c1ccccn1)CC31CCN(C(=O)C2CC2)CC1 do in these assays?
DUX4 txn inh: -1

Results for O=C(Cc1ccncc1)N1C[C@@H]2N[C@H](C1)C2c1ccc(/C=C/c2ccccc2)cc1 (some centres undefined) ?
DUX4 txn inh: -28*!

What do the screens show for `O=C(C[C@H]1C[C@@H]2c3cc(NC(=O)CC4CC4)ccc3O[C@@H]2[C@@H](CO)O1)NCCc1ccccc1`?
DUX4 txn inh: -3

Results for COCCNC(=O)C[C@H]1C[C@H]2c3cc(NS(C)(=O)=O)ccc3O[C@H]2[C@@H](CO)O1 ?
DUX4 txn inh: 7

Results for OC[C@@H]1[C@H](c2ccc(-c3cccc(F)c3)cc2)[C@@H]2CN(CCC(F)(F)F)CCCCN12 ?
DUX4 txn inh: -6

Results for COc1ccc2c3c(n(C)c2c1)[C@@H](CO)N(C)CC31CCN(CC2CC2)CC1 ?
DUX4 txn inh: 9

Results for CCC(=O)N1[C@@H]2c3ccc(-c4ccccc4)c(=O)n3C[C@H]1[C@H](CO)[C@H]2C(=O)N1CCc2ccccc2C1 ?
DUX4 txn inh: -2

Results for Cc1ccccc1-c1ccc([C@@H]2[C@H]3CN(C(=O)Nc4cccc(F)c4)CCCCN3[C@H]2CO)cc1 ?
DUX4 txn inh: -43*

How did CN(C)C(=O)c1ccc(-c2ccc([C@@H]3[C@@H](CO)N(C(=O)C4CCOCC4)[C@H]3C#N)cc2)cc1 do in these assays?
DUX4 txn inh: 1

How did N#Cc1cccc(-c2ccc3c(c2)[C@H]2[C@H](CCN2C(=O)c2ccncc2)[C@@H](CO)N3)c1 do in these assays?
DUX4 txn inh: 7

What do the screens show for `CCC(=O)N1CCC2(CC1)CN(Cc1ccc3c(c1)OCO3)[C@H](CO)c1c2c2ccc(OC)cc2n1C`?
DUX4 txn inh: 7

How did O=C(C[C@H]1CC[C@H]2[C@@H](COC[C@H](O)CN2S(=O)(=O)c2cccc(F)c2)O1)Nc1ccccc1 do in these assays?
DUX4 txn inh: 4

What do the screens show for `COc1ccc(C(=O)N2C[C@H]3[C@@H](c4ccccc42)[C@@H](CO)N3Cc2ccc3c(c2)OCO3)cc1`?
DUX4 txn inh: 1

Results for O=S(=O)(Cc1ccccc1)N1CCCCN2[C@@H](CO)[C@@H](c3ccc(-c4cccnc4)cc3)[C@@H]2C1 ?
DUX4 txn inh: -8

What do the screens show for `COc1cccc(CN2[C@@H]3CNC[C@H]2[C@H]3c2ccc(-c3ccccc3OC)cc2)c1`?
DUX4 txn inh: 8

Results for Cc1cccc(S(=O)(=O)N2CCCCN3[C@H](CO)[C@@H](c4ccc(C#C[C@@H](C)O)cc4)[C@H]3C2)c1 ?
DUX4 txn inh: 12

Results for CN(C)C(=O)C[C@H]1C[C@@H]2c3cc(NC(=O)CC4CC4)ccc3O[C@@H]2[C@H](CO)O1 ?
DUX4 txn inh: 7

How did O=C(c1ccccc1F)N1CC[C@H]2[C@H](CO)Nc3ccc(C#Cc4ccc(F)cc4)cc3[C@H]21 do in these assays?
DUX4 txn inh: -6

What do the screens show for `CN1c2ccc(-c3cccc(F)c3)cc2[C@@H]2[C@@H](CCN2C(=O)C2CCC2)[C@H]1CO`?
DUX4 txn inh: -35*

What do the screens show for `O=C(NC1Cc2ccccc2C1)[C@H]1[C@H](CO)[C@H]2Cn3c(cccc3=O)[C@H]2N1C(=O)C1CCC1`?
DUX4 txn inh: 11

What do the screens show for `COCC(=O)N1C[C@@H]2[C@H](c3ccccc31)[C@H](CO)N2Cc1ccccc1F`?
DUX4 txn inh: -1

How did O=C(c1cccnc1)N1CC[C@H]2[C@H](CO)Nc3ccc(-c4ccccc4)cc3[C@H]21 do in these assays?
DUX4 txn inh: 11

How did C(=C\c1ccc(C2[C@@H]3CN(Cc4nccs4)C[C@H]2N3)cc1)/c1ccccc1 (some centres undefined) do in these assays?
DUX4 txn inh: -32*!

Results for O=C(C[C@@H]1CC[C@H]2[C@@H](COC[C@@H](O)CN2C(=O)C2CC2)O1)NCc1ccccc1Cl ?
DUX4 txn inh: 4

How did C[C@H]1CN([C@@H](C)CO)C(=O)c2c(c3ccccc3n2C)-c2ccccc2CO[C@@H]1CN(C)C(=O)c1ccc(F)cc1 do in these assays?
DUX4 txn inh: -32*

What do the screens show for `Cc1ccccc1-c1ccc(C2[C@@H]3CN(C(=O)c4cnccn4)C[C@H]2N3)cc1` (some centres undefined)?
DUX4 txn inh: 4

How did C/C=C/c1ccc([C@H]2[C@@H](CO)N3CCCCN(C(=O)Nc4ccc(F)cc4)C[C@@H]23)cc1 do in these assays?
DUX4 txn inh: 15

How did C[C@H](CO)N1C[C@H](C)[C@@H](CN(C)Cc2ccc(C(=O)O)cc2)OCc2ccccc2-c2ccccc2C1=O do in these assays?
DUX4 txn inh: 9

Assay outcomes as filed in PubChem.
